Data published in paper PMC4336329 (PLoS ONE, 2015).
The campaign covered roughly 310,000 compounds. About 2,200 (0.71%) showed an effect of 50% or more. The effect is printed as a negative number. The entries come from a sample that favours strong results as a whole.

These compounds were tested against human ether-à-go-go-related gene (hERG) potassium channel (human, UniProt Q12809) (assay: primary screen, population patch clamp on CHO cells stably expressing hERG; higher = less effect of the substance).
human ether-à-go-go-related gene (hERG) potassium channel, sequence (Q12809 whole entry, looked up): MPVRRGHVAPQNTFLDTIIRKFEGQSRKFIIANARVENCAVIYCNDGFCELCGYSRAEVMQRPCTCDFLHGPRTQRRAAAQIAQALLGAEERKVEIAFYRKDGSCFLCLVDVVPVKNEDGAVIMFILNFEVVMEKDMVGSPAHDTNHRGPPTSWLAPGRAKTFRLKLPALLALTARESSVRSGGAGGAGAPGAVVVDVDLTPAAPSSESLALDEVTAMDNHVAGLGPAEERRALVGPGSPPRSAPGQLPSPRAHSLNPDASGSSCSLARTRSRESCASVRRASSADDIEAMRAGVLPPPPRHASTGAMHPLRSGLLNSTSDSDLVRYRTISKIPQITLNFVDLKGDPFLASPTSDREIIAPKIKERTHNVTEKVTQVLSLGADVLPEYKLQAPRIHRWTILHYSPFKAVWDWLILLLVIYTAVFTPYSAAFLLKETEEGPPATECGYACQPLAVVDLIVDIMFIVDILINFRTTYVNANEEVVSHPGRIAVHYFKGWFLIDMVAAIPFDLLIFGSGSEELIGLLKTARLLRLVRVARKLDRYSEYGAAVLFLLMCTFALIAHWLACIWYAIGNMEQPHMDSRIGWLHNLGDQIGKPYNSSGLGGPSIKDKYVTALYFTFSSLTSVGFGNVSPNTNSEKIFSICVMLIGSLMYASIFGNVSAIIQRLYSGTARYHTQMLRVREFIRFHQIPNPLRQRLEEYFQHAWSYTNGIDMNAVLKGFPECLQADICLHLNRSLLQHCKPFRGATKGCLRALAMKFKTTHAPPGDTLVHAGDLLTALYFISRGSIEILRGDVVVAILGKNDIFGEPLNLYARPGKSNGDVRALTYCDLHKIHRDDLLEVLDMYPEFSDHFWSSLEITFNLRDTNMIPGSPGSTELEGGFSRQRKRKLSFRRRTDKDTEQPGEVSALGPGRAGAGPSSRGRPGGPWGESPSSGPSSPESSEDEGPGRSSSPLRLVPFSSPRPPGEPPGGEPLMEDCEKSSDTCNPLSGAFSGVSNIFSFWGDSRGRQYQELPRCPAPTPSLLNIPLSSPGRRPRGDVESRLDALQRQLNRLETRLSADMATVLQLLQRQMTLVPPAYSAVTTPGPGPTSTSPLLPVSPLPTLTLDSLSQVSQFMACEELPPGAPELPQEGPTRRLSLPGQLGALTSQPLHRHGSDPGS

| SMILES | hERG current change (%, negative = inhibition) at 1uM [%] |
| --- | --- |
| CS(=O)(=O)Nc1ccccc1C(=O)NCc1ccco1 | 1.75 |
| Cc1cccc(CSc2ccc3nnc(-c4cccnc4)n3n2)c1 | -16 |
| COc1ccc(S(=O)(=O)N2CCCCC2)cc1NC(=O)c1ccc([N+](=O)[O-])o1 | 12.4 |
| COc1ccc2c(c1)c1c(n2C(C)=O)C(OC(C)=O)=NCC1 | 2.42 |
| COc1ccc2c(c1)c(C(=O)C(C)N1CCCCC1)c(C)n2C (stereo not shown) | 16.9 |
| COc1ccc(-c2[nH]ncc2CN2CCN(c3ccc(F)cc3)CC2)cc1 | -4.53 |
| Cc1ccc(S(=O)(=O)N2CCN(c3ccnc4cc(Cl)ccc34)CC2)cc1C | 21.6 |
| COC(=O)Nc1c(C(=O)OC)cc(OC)c(OC)c1OC | 6.05 |
| Cc1ccc(SCC(=O)Nc2ccc(N3CCN(C)CC3)c(F)c2)c(C)c1 | -47.8 |
| O=C(Nc1ccncc1)C1COc2ccccc2O1 (stereo not shown) | 1.88 |
| N#Cc1ccc(S(=O)(=O)N2CCN(CC(=O)Nc3ccccc3C(=O)NC3CC3)CC2)cc1 | -67.3 |
| CCOCCCNC(=S)Nc1ccc2nc(N3CCN(CC)CC3)cc(C)c2c1 | 10.7 |
| Cc1cc(C)c([C@@H]2C[C@H]3CN(C4CCCC4)C(=O)[C@]34CCCN24)c(-n2cccn2)c1 | -71.7 |
| Nc1ccccc1C(=O)N=Nc1[nH]c(N)c2ccccc12 | 21 |
| O=C(N/N=C/c1cccc([N+](=O)[O-])c1O)C(O)(c1ccccc1)c1ccccc1 | 18.6 |
| COc1ccc(CNC(=O)CSc2n[nH]c(N)n2)cc1OC | -73.4 |
| CC1CCN(CCn2c(=S)[nH]c3ccccc3c2=O)CC1 | 1.9 |
| CCOC(=O)N1CCN(C(=O)/C(=C/c2ccc(Br)cc2)NC(=O)c2ccc(OC)cc2)CC1 | -81.5 |
| Cc1ccc(C)c(NC(=S)NCCSc2ccc(Cl)cc2)c1 | 11.9 |
| O=C(CSc1nc(O)cc(=O)[nH]1)Nc1ccc2c(c1)CCC2 | 18.4 |
| CCN(CC)CCCN1C(=O)CSC1c1ccc([N+](=O)[O-])cc1.Cl (stereo not shown) | -74.4 |
| CCOc1ccc(-c2cn3ccccc3n2)cc1 | -1.48 |

| SMILES | hERG current change (%, negative = inhibition) at 1uM [%] |
| --- | --- |
| COc1ccc(NC(=O)[C@@H](NC(=O)N2C[C@H]3C[C@@H](C2)c2cccc(=O)n2C3)C(C)C)cc1 | 8.5 |
| Clc1ccc(Oc2nc(N3CCOCC3)nc(N3CCOCC3)n2)c(C2CCCCC2)c1 | 10.6 |
| Fc1cccc(Cc2noc(CN3CCCCC3CCc3ccccn3)n2)c1 (stereo not shown) | 13.2 |
| O=C(CCN1CCN(c2ccc(F)cc2)CC1)Nc1ccccc1F | -9.21 |
| CC(C)CN(C(=O)CN1CCN(S(=O)(=O)c2ccccc2)CC1)c1c(N)n(CC(C)C)c(=O)[nH]c1=O | -2.18 |
| Brc1ccc2c(c1)C(OC1CN3CCC1CC3)c1ccccc1CS2.O=C(O)/C=C\C(=O)O (stereo not shown) | -27.6 |
| COc1cccc2sc(N(CCCN(C)C)C(=O)COc3ccc(Cl)cc3)nc12.Cl | -68.9 |
| CCCCNC(=O)c1cc2c(=O)n3cccc(C)c3nc2n(Cc2ccncc2)c1=N | -75.4 |
| COCCCNC(=O)C(=O)Nc1cc2c3c(c1)CCN3C(=O)CC2 | 21.5 |
| Cc1ccc(S(=O)(=O)Nc2cccc(C(=O)NCC3(N4CCCCC4)CCCCC3)c2)cc1F | -76.4 |
| Cc1nc(Nc2ccccc2)[nH]c(=O)c1CCC(C)C | 1.92 |
| Cc1cc(C)nc(SCC(=O)c2ccc(O)c(O)c2)n1 | 16 |
| C=CCOc1ccccc1CN1CCC(Cc2ccccc2)CC1 | -51.6 |
| Cc1ccc(N(CC(O)CN2CCOCC2)S(=O)(=O)c2ccc3ccccc3c2)cc1 (stereo not shown) | -55.6 |
| CC(C)C(NC(=O)c1c(F)cccc1F)C(=O)NCC(c1ccccc1)N(C)C (stereo not shown) | 7.89 |
| COC(=O)C(Cc1ccc(OC(=O)c2ccc(C(F)(F)F)cc2)cc1)N1Cc2ccccc2C1=O (stereo not shown) | 13.8 |
| Cc1ccc(NC(=O)C(c2ccccc2)N2CCN(CC(=O)N3CCOCC3)CC2)cc1 (stereo not shown) | -8.48 |
| NNc1nnc2c3cc(F)ccc3n(Cc3ccccc3)c2n1 | 2.58 |
| Cc1cc(C)cc(NC(=S)NC2CC3CCCC(C2)N3C2CC2)c1 (stereo not shown) | -32 |
| NC(=O)c1ccc(NC(=O)c2cc(S(=O)(=O)N3CCCCC3)ccc2N2CCOCC2)cc1 | 13.4 |
| CC1(C)Cc2c(cnn2-c2ccccc2)C(NC(=O)c2ccc[n+]([O-])c2)C1 (stereo not shown) | 8.68 |
